From PubChem BioAssay
A selection: hits, their analogues and other compounds. The true share with any hit is near 27%.
Cav3 T inh: blocks human Cav3.2 T-type calcium channel; O95180; Cav3.2-expressing cells, Fluo-4 calcium fluorescence FDSS; active compounds read low; B-score at 10 µM; 4% of 100,000 active; AID 449739;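 active means single-dose well whose peak fluorescence ratio is a statistical outlier from its plate by either plate-standardised score or position-corrected B-score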
CYP2C9 activ: activators of human CYP2C9; activation factor at 5 µM; recombinant CYP2C9, luciferin-H conversion, luminescence; active compounds read high; factor 1 = untreated enzyme, 0 = blocked; P11712; 1.4% of 96,000 active;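 active means activation factor of 2 or more for CYP2C9 at a 5 µM dose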
CYP2C19 activ: activators of human cytochrome P450 2C19 | P33261 | recombinant CYP2C19, luciferin-H EGE luminescence; active compounds read high; 0 = fully inhibited enzyme, 1 = untreated enzyme | activation factor at 5 µM | 96,000 tested, under 10 active | AID 1025;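 active means activation factor of at least 2 at 5 µM in the primary screen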
Target sequence (P33261 whole entry, looked up): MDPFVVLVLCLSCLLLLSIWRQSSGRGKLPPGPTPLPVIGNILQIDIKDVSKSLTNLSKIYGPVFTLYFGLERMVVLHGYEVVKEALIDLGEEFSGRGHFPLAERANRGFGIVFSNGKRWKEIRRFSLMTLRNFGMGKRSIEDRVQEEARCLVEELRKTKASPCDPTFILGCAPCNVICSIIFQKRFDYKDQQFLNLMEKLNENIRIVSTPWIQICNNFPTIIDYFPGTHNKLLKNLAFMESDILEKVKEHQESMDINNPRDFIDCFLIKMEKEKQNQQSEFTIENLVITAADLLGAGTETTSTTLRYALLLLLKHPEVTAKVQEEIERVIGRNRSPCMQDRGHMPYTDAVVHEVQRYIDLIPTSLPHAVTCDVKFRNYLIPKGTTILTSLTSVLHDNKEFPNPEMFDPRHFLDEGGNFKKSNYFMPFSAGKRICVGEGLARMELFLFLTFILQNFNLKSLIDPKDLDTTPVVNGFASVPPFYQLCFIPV
CYP2C9 inhib: inhibitors of human CYP2C9. 20% of 96,000 active. AID 777. CYP2C9 Supersomes, luciferin-H conversion, luminescence. inhibition, % at 5 µM. P11712;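 active means blocking of liver enzyme CYP2C9 beyond about 50% at 5 µM, limit read from the data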
CYP2C19 inhib: blocks human cytochrome P450 2C19; P33261; CYP2C19 Supersomes, luciferin-H EGE luminescence, 30 min; inhibition, % at 5 µM; 21% of 96,000 active; AID 778;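 active means CYP2C19 inhibition above a set limit at 5 µM in the primary screen, cut at about 50% in these data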
Large screens that a line does not name were inactive.

CCc1ccc(C(=O)NCC2COc3ccccc3O2)o1 (stereo not drawn)	CYP2C9 inhib 58.0, CYP2C19 inhib 91.8
COc1ccccc1C1NC(=O)CS1 (stereo not drawn)	none (no result: Cav3 T inh)
COc1ccc(CNc2oc(C)nc2C#N)cc1	none (no result: CYP2C9 activ, CYP2C19 activ, CYP2C9 inhib, CYP2C19 inhib)
COc1ccccc1C1Nc2cccc3cccc(c23)N1	CYP2C19 inhib 70
CCc1nnc(NC(=O)CSc2nnc(CNc3ccc(F)cc3)n2C2CCCCC2)s1	CYP2C9 inhib 68, CYP2C19 inhib 57
CN(C)CCCNc1cc(Cl)c(S(=O)(=O)N2CCCCC2)cc1C(=O)O	none (no result: Cav3 T inh)
CCOC(=O)C1CCN(c2ncnc3c2[nH]c2cccc(OC)c23)CC1	CYP2C9 inhib 51, CYP2C19 inhib 61
Cc1cc(S(=O)(=O)NCc2cccnc2)ccc1-n1cnnn1	none
Cc1ccc(C(=O)OCC(=O)Nc2ccccc2C(F)(F)F)cc1S(=O)(=O)N1CCOCC1	none
Cc1nnc(SCCn2c(N3CC(C)CC(C)C3)nc3c2c(=O)[nH]c(=O)n3C)s1 (stereo not drawn)	CYP2C9 inhib 61
CCn1c(CNC(=O)c2ccco2)nnc1SCC(=O)Nc1cc(C(F)(F)F)ccc1Cl	Cav3 T inh -4.5
CCCc1cc(=O)[nH]c(/N=C(/NC(=O)C(C)N2C(=O)c3ccccc3C2=O)Nc2ccccc2)n1 (stereo not drawn)	CYP2C9 inhib 62.0 (no result: Cav3 T inh)
CNC(=S)N/N=C/c1c(C)nn(-c2ccccc2)c1Cl	none
Cc1ccccc1OCC(=O)NNC(=O)c1ccc(-c2ccccc2)cc1	none
COC(=O)CSc1nc(SCc2ccc(C)cc2)nc2c1CCCC2	CYP2C9 inhib 97, CYP2C19 inhib 95
COc1ccc(N2C(=O)C(Cl)=C(N3CCCC3)C2=O)cc1	none
CCC(=O)N1CCN(c2ccc(Cl)cc2NC(=O)Cc2ccccc2)CC1	Cav3 T inh -6, CYP2C9 inhib 79, CYP2C19 inhib 83
C=CCSC1=C(C#N)C(c2ccccc2OC)CC(=O)N1 (stereo not drawn)	none
Cc1nn(-c2ccccc2)c2sc(C(=O)NC3CC3)cc12	CYP2C9 inhib 50.9
CCC1CCCCN1C(=O)CSc1nc2c([nH]c3ccccc32)c(=O)n1C (stereo not drawn)	none (no result: CYP2C9 activ, CYP2C19 activ, CYP2C9 inhib, CYP2C19 inhib)
Cc1ccccc1[C@@H]1C(C#N)=C(N)S[C@H]1C(=O)c1ccccc1	CYP2C9 inhib 98, CYP2C19 inhib 100
C=C(C)C1CC=C(C)/C(=N/NC(=O)CNc2ccc(OCC)cc2)C1 (stereo not drawn)	none
O=C(NCC(c1cccnc1)N1CCN(c2ccccc2F)CC1)c1ccccc1 (stereo not drawn)	CYP2C19 inhib 52
COc1cccc(C2C(C#N)=C(N)Oc3cc(C)[nH]c(=O)c32)c1OC (stereo not drawn)	none (no result: Cav3 T inh)
CCN(CCCNC(=O)CCc1nc(-c2ccc(C)cc2)no1)c1cccc(C)c1	Cav3 T inh -8.1, CYP2C9 inhib 52
CCOC(=O)C1C(=O)CC(C)(O)C(C(=O)OCC)C1c1ccccc1 (stereo not drawn)	none (no result: CYP2C9 activ, CYP2C19 activ, CYP2C9 inhib, CYP2C19 inhib)
Cc1cc(NC(=O)CCC(=O)N(c2ccccc2)C(C(=O)NC2CCCC2)c2ccccc2)no1 (stereo not drawn)	none (no result: CYP2C9 activ, CYP2C19 activ, CYP2C9 inhib, CYP2C19 inhib)
CCc1nnc(NC(=O)CSc2nnc(-c3ccccc3O)n2-c2ccc(C)cc2)s1	none
O=c1cc(-c2ccncc2)oc2ccccc12	CYP2C19 inhib 85.6
CCOC(=O)c1sc(NC(=O)CSc2nc3c(c(-c4ccc(OC)cc4)c2C#N)CCCC3)c(C#N)c1C	CYP2C9 inhib 64
O=C1CC2(CCCCC2)Oc2ccc(Cl)cc21	none (no result: CYP2C9 activ, CYP2C19 activ, CYP2C9 inhib, CYP2C19 inhib)
O=C(Nc1ccc(CN2CCCCC2)cc1)c1ccc(Br)o1	none
Cc1c(NC(=O)c2ccc3ncccc3c2)c(=O)n(-c2ccccc2)n1C	none
Cc1ccc(Cl)c2c1NC(=O)C2(O)CC(=O)c1ccc(F)cc1 (stereo not drawn)	none
COc1ccc(N2CCN(CC(O)COc3ccc4c(c3)CCC4)CC2)cc1 (stereo not drawn)	CYP2C19 inhib 58.5
COc1cccc(C2CC(c3ccc(Cl)cc3)n3nc(N)nc3N2)c1 (stereo not drawn)	CYP2C19 inhib 78
C#CCn1c(S(=O)(=O)Cc2ccc(OC)cc2)nc(-c2ccccc2)c1-c1ccccc1	Cav3 T inh -5.14, CYP2C9 inhib 81.5, CYP2C19 inhib 64.3
Cc1noc(C)c1C(=O)N1CCCC1	none
Cc1ccc(C)c2[nH]c(=O)c(CN(CC3CCCO3)C(=O)NC3CCCCC3)cc12 (stereo not drawn)	CYP2C9 inhib 72
COCc1nnc(NC(=O)c2ccc(S(=O)(=O)N(C)C3CCCCC3)cc2)o1	CYP2C9 inhib 76
CCOC(=O)C(CSCC(=O)c1ccc(Cl)cc1Cl)NC(=O)OC(C)(C)C (stereo not drawn)	CYP2C9 inhib 88, CYP2C19 inhib 97 (no result: Cav3 T inh)
CCOC(=O)c1ccccc1NC(=O)c1ccccc1NS(C)(=O)=O	CYP2C9 inhib 74, CYP2C19 inhib 55
COc1cccc(OC)c1OCCOc1ccccc1OC(C)C	CYP2C19 inhib 82
CN(CC(=O)Nc1ccc(S(N)(=O)=O)cc1)c1ccccc1	none
CCCC(c1nnnn1C(C)(C)CC)N(CCCO)Cc1cc2cc(C)cc(C)c2[nH]c1=O (stereo not drawn)	CYP2C9 inhib 52.8
CCOC(=O)C1C(=O)CC(O)(c2ccccc2)CC1c1ccccc1 (stereo not drawn)	CYP2C9 inhib 82, CYP2C19 inhib 73 (no result: Cav3 T inh)
Cc1ccc(C(=O)N(CC(=O)NC2CCCCC2)c2ccccc2C)s1	CYP2C9 inhib 62
Cc1cccc(N/C=C/C(=C(C#N)C#N)N(C)C)c1	CYP2C9 inhib 87, CYP2C19 inhib 76
CCCCOC(=O)CSc1nnc(-c2cc(OC)c(OC)c(OC)c2)o1	none (no result: Cav3 T inh)
C=CCOc1cccc(C2C(C(=O)c3ccc(C)o3)=C(O)C(=O)N2Cc2ccncc2)c1 (stereo not drawn)	CYP2C9 inhib 61.8
Cc1cccc2[nH]c(-c3ccc(NC(=O)c4ccco4)cc3)nc12	none
CCOc1ncccc1C(=O)NCC1COc2ccccc2O1 (stereo not drawn)	CYP2C9 inhib 88.4, CYP2C19 inhib 87.7
Cc1ccccc1NC(=O)Cc1nnc(SCC(=O)c2ccc(Br)cc2)n1C	none
COc1cc(NC2c3ccccc3C(=O)N2Cc2ccc3c(c2)OCO3)cc(OC)c1OC (stereo not drawn)	CYP2C9 inhib 64, CYP2C19 inhib 98
CC(C)OC(=O)NCN1C(=O)C2C3C=CC(C3)C2C1=O (stereo not drawn)	none
O=C(CSc1nnc(-c2ccccc2Cl)o1)N1CCCCC1	Cav3 T inh -4.2
CCCCn1cnc2c(cnn2-c2ccc(Cl)cc2)c1=O	none (no result: CYP2C9 activ, CYP2C19 activ, CYP2C9 inhib, CYP2C19 inhib)
CCC(C)NC(=O)c1c(F)c(F)c(F)c(F)c1F (stereo not drawn)	none (no result: CYP2C9 activ, CYP2C19 activ, CYP2C9 inhib, CYP2C19 inhib)
O=C1CC(C(=O)NCc2ccccc2)C2(CCCC2)O1 (stereo not drawn)	none
CCN(CC)CCNC(=O)c1cc2c(-c3ccc(Cl)cc3)nn(C)c2s1	none
Oc1ccccc1-c1nc(N2CCCC2)c2ccccc2n1	none
Cc1cc(NC(=O)CSc2nc(C(C)C)nc3sc4c(c23)CCCC4)no1	CYP2C9 inhib 76, CYP2C19 inhib 80
Cc1cccc(Nc2ccncc2S(=O)(=O)NC(=O)NC(C)C)c1	none (no result: CYP2C9 activ, CYP2C19 activ, CYP2C9 inhib, CYP2C19 inhib)
CC1CN(S(=O)(=O)c2cccc(C(=O)OCc3cc(=O)oc4cc(O)ccc34)c2)CC(C)O1 (stereo not drawn)	CYP2C9 inhib 83, CYP2C19 inhib 69
CCOc1ccc(OCC)c(NC(=O)C2CCCN2S(=O)(=O)c2cccc3cccnc23)c1 (stereo not drawn)	none
CC(C)(C)NC(=O)NC(=O)COC(=O)C1=COCCO1	none
